# Experimental data taken from PubChem BioAssay AID1159580 (chemical genetic matrix, 2015).
# Among all 5,500 compounds or so, about 2,000 (36%) were called active. About 18% were inconclusive and are not listed. The list shows a part of the results. A number with no mark means an inactive call. Rule as the data show it: active = normalized growth mostly below about 0.91 (no sharp cut-off); inconclusive = no clear call, values can overlap the other calls; inactive = mostly above about 0.92.
# Assay: chemical genetic growth profiling, strain panel (AID 1159580);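 also: tested at 20 µM; growth read once vehicle control cultures reached saturation at 30 °C; 1 = growth at the plate median or of vehicle wells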
# Details: growth OD
smiles,measurement,setting,value
CCCOc1ccc2nc(NC(=O)OC)[nH]c2c1,normalized growth,"S. cerevisiae deletion strains, locus YJR075W, strain HOC1, stronger effect = lower value",0.992
same,normalized growth,"S. cerevisiae deletion strains, locus YKL009W, strain mrt4, stronger effect = lower value",0.99
same,normalized growth,"S. cerevisiae deletion strains, locus YKL068W, stronger effect = lower value",0.995
same,normalized growth,"S. cerevisiae deletion strains, locus YKL085W, strain MDH1 (second series), stronger effect = lower value",0.995
same,normalized growth,"S. cerevisiae deletion strains, locus YKL085W, strain MDH1, stronger effect = lower value",0.995
same,normalized growth,"S. cerevisiae deletion strains, locus YKL160W, strain elf1, stronger effect = lower value",1.02
same,normalized growth,"S. cerevisiae deletion strains, locus YKL190W, strain CNB1, stronger effect = lower value",1.02
same,normalized growth,"S. cerevisiae deletion strains, locus YKR001C, strain vps1, stronger effect = lower value",0.96
same,normalized growth,"S. cerevisiae deletion strains, locus YKR026C, strain gcn3, stronger effect = lower value",1.02
same,normalized growth,"S. cerevisiae deletion strains, locus YKR091W, strain srl3, stronger effect = lower value",1.01
same,normalized growth,"S. cerevisiae deletion strains, locus YLL001W, strain dnm1, stronger effect = lower value",1.01
same,normalized growth,"S. cerevisiae deletion strains, locus YLL026W, stronger effect = lower value",1.01
same,normalized growth,"S. cerevisiae deletion strains, locus YLL041C, strain sdh2, stronger effect = lower value",1.01
same,normalized growth,"S. cerevisiae deletion strains, locus YLR027C, strain aat2, stronger effect = lower value",1.01
same,normalized growth,"S. cerevisiae deletion strains, locus YLR039C, strain RIC1, stronger effect = lower value",0.833
same,normalized growth,"S. cerevisiae deletion strains, locus YLR058C, strain SHM2, stronger effect = lower value",0.99
same,normalized growth,"S. cerevisiae deletion strains, locus YLR102C, strain apc9, stronger effect = lower value",0.981
same,normalized growth,"S. cerevisiae deletion strains, locus YLR113W, strain HOG1, stronger effect = lower value",1.03
same,normalized growth,"S. cerevisiae deletion strains, locus YLR221C, strain rsa3, stronger effect = lower value",1.01
same,normalized growth,"S. cerevisiae deletion strains, locus YLR258W, strain gsy2, stronger effect = lower value",1.01
same,normalized growth,"S. cerevisiae deletion strains, locus YLR262C, strain YPT6 (second series), stronger effect = lower value",0.955
same,normalized growth,"S. cerevisiae deletion strains, locus YLR262C, strain YPT6, stronger effect = lower value",0.849
same,normalized growth,"S. cerevisiae deletion strains, locus YLR268W, strain sec22, stronger effect = lower value",0.971
same,normalized growth,"S. cerevisiae deletion strains, locus YLR320W, strain mms22, stronger effect = lower value",1.04
same,normalized growth,"S. cerevisiae deletion strains, locus YLR330W, strain CHS5, stronger effect = lower value",0.989
same,normalized growth,"S. cerevisiae deletion strains, locus YLR342W, strain FKS1 (second series), stronger effect = lower value",0.973
same,normalized growth,"S. cerevisiae deletion strains, locus YLR342W, strain FKS1, stronger effect = lower value",1.03
same,normalized growth,"S. cerevisiae deletion strains, locus YLR357W, strain rsc2, stronger effect = lower value",1.02
same,normalized growth,"S. cerevisiae deletion strains, locus YLR370C, strain arc18, stronger effect = lower value",1.02
same,normalized growth,"S. cerevisiae deletion strains, locus YLR371W, strain rom2, stronger effect = lower value",0.983
same,normalized growth,"S. cerevisiae deletion strains, locus YLR384C, strain iki3, stronger effect = lower value",1.01
same,normalized growth,"S. cerevisiae deletion strains, locus YLR418C, strain cdc73, stronger effect = lower value",0.878
same,normalized growth,"S. cerevisiae deletion strains, locus YML016C, strain PPZ1, stronger effect = lower value",0.983
same,normalized growth,"S. cerevisiae deletion strains, locus YML032C, strain rad52, stronger effect = lower value",0.982
same,normalized growth,"S. cerevisiae deletion strains, locus YML120C, strain ndi1, stronger effect = lower value",1.02
same,normalized growth,"S. cerevisiae deletion strains, locus YML124C, strain tub3, stronger effect = lower value",0.88 (active)
same,normalized growth,"S. cerevisiae deletion strains, locus YMR058W, strain fet3, stronger effect = lower value",1.01
same,normalized growth,"S. cerevisiae deletion strains, locus YMR078C, strain ctf18, stronger effect = lower value",0.979
same,normalized growth,"S. cerevisiae deletion strains, locus YMR125W, strain sto1, stronger effect = lower value",1.02
same,normalized growth,"S. cerevisiae deletion strains, locus YMR129W, stronger effect = lower value",1.02
same,normalized growth,"S. cerevisiae deletion strains, locus YMR205C, strain PFK2, stronger effect = lower value",1.03
same,normalized growth,"S. cerevisiae deletion strains, locus YMR223W, strain ubp8, stronger effect = lower value",0.96
same,normalized growth,"S. cerevisiae deletion strains, locus YMR231W, strain pep5, stronger effect = lower value",1.01
same,normalized growth,"S. cerevisiae deletion strains, locus YMR263W, strain SAP30, stronger effect = lower value",0.989
same,normalized growth,"S. cerevisiae deletion strains, locus YMR307W, strain GAS1, stronger effect = lower value",0.844
same,normalized growth,"S. cerevisiae deletion strains, locus YNL067W, strain RPL9B, stronger effect = lower value",1.01
same,normalized growth,"S. cerevisiae deletion strains, locus YNL071W, strain lat1, stronger effect = lower value",1.02
same,normalized growth,"S. cerevisiae deletion strains, locus YNL128W, strain TEP1, stronger effect = lower value",0.975
same,normalized growth,"S. cerevisiae deletion strains, locus YNL153C, strain GIM3, stronger effect = lower value",0.438 (active)
same,normalized growth,"S. cerevisiae deletion strains, locus YNL183C, strain NPR1, stronger effect = lower value",1.01
same,normalized growth,"S. cerevisiae deletion strains, locus YNL209W, strain ssb2, stronger effect = lower value",1.02
same,normalized growth,"S. cerevisiae deletion strains, locus YNL233W, strain BNI4, stronger effect = lower value",1.01
same,normalized growth,"S. cerevisiae deletion strains, locus YNL248C, strain rpa49, stronger effect = lower value",1.02
same,normalized growth,"S. cerevisiae deletion strains, locus YNL250W, strain rad50, stronger effect = lower value",0.98
same,normalized growth,"S. cerevisiae deletion strains, locus YNL271C, strain bni1, stronger effect = lower value",0.986
same,normalized growth,"S. cerevisiae deletion strains, locus YNL298W, strain CLA4, stronger effect = lower value",0.965
same,normalized growth,"S. cerevisiae deletion strains, locus YNL307C, strain MCK1, stronger effect = lower value",0.972
same,normalized growth,"S. cerevisiae deletion strains, locus YNL322C, strain KRE1 (second series), stronger effect = lower value",1
same,normalized growth,"S. cerevisiae deletion strains, locus YNL322C, strain KRE1, stronger effect = lower value",1
same,normalized growth,"S. cerevisiae deletion strains, locus YNR049C, strain mso1, stronger effect = lower value",1.01
same,normalized growth,"S. cerevisiae deletion strains, locus YNR052C, strain pop2, stronger effect = lower value",0.977
same,normalized growth,"S. cerevisiae deletion strains, locus YOL006C, strain TOP1, stronger effect = lower value",0.983
same,normalized growth,"S. cerevisiae deletion strains, locus YOL012C, strain htz1",0.822
same,normalized growth,"S. cerevisiae deletion strains, locus YOL147C, strain pex11, stronger effect = lower value",0.975
same,normalized growth,"S. cerevisiae deletion strains, locus YOR001W, strain rrp6, stronger effect = lower value",1.02
same,normalized growth,"S. cerevisiae deletion strains, locus YOR061W, strain CKA2, stronger effect = lower value",0.992
same,normalized growth,"S. cerevisiae deletion strains, locus YOR069W, strain VPS5, stronger effect = lower value",0.993
same,normalized growth,"S. cerevisiae deletion strains, locus YOR070C, strain gyp1, stronger effect = lower value",1.01
same,normalized growth,"S. cerevisiae deletion strains, locus YOR080W, strain dia2, stronger effect = lower value",1.02
same,normalized growth,"S. cerevisiae deletion strains, locus YOR083W, strain WHI5, stronger effect = lower value",1.02
same,normalized growth,"S. cerevisiae deletion strains, locus YOR106W, strain vam3, stronger effect = lower value",0.999
same,normalized growth,"S. cerevisiae deletion strains, locus YOR136W, strain idh2, stronger effect = lower value",0.995
same,normalized growth,"S. cerevisiae deletion strains, locus YOR144C, strain elg1, stronger effect = lower value",0.988
same,normalized growth,"S. cerevisiae deletion strains, locus YOR184W, strain ser1, stronger effect = lower value",0.957
same,normalized growth,"S. cerevisiae deletion strains, locus YOR231W, strain MKK1, stronger effect = lower value",1.07
same,normalized growth,"S. cerevisiae deletion strains, locus YOR265W, strain rbl2, stronger effect = lower value",1.01
same,normalized growth,"S. cerevisiae deletion strains, locus YOR270C, strain vph1, stronger effect = lower value",1.02
same,normalized growth,"S. cerevisiae deletion strains, locus YOR290C, strain snf2, stronger effect = lower value",1.01
same,normalized growth,"S. cerevisiae deletion strains, locus YOR316C, strain cot1, stronger effect = lower value",0.983
same,normalized growth,"S. cerevisiae deletion strains, locus YPL051W, strain arl3, stronger effect = lower value",1.01
same,normalized growth,"S. cerevisiae deletion strains, locus YPL078C, strain atp4, stronger effect = lower value",1.02
same,normalized growth,"S. cerevisiae deletion strains, locus YPL106C, strain sse1, stronger effect = lower value",1.02
same,normalized growth,"S. cerevisiae deletion strains, locus YPL240C, strain hsp82, stronger effect = lower value",1.01
same,normalized growth,"S. cerevisiae deletion strains, locus YPL241C, strain CIN2, stronger effect = lower value",0.606 (active)
same,normalized growth,"S. cerevisiae deletion strains, locus YPL256C, strain CLN2, stronger effect = lower value",1.02
same,normalized growth,"S. cerevisiae deletion strains, locus YPR119W, strain clb2, stronger effect = lower value",0.987
same,normalized growth,"S. cerevisiae deletion strains, locus YPR141C, strain kar3, stronger effect = lower value",0.993
same,normalized growth,"S. cerevisiae deletion strains, locus YPR163C, strain tif3, stronger effect = lower value",0.982
same,normalized growth,"S. cerevisiae deletion strains, locus YPR167C, strain met16, stronger effect = lower value",0.977
same,normalized growth,"S. cerevisiae deletion strains, strain wtn01, stronger effect = lower value",0.967
same,normalized growth,"S. cerevisiae strains, strain wild type, stronger effect = lower value",0.995
